Data reported in the supplement of paper PMC6897291.

Assays:
U-2932 [1] = assay: growth inhibition by drug alone (1 - RLU/untreated control) (fraction); higher = stronger inhibition; conditions: 177Lu-lilotomab satetraxetan 0 ug/ml
How it was run: (§1)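 Compound doses on the pre-printed Selleck Cambridge Cancer Compound library plates were 10/100 nM for RIVA cells and 10/1,000 nM for U-2932 cells, seeded at 3,000 cells/well. Before seeding, cells were washed after 18 h with or without a radiolabelled anti-CD37 antibody conjugate (~600 MBq/mg; 0.5 µg/ml RIVA, 1 µg/ml U-2932). Growth inhibition was derived from RealTime-Glo luminescence relative to untreated no-drug control wells. Readings were taken daily starting on day 3, each after 1 h at 37°C, and each well's RLU was divided by the mean of 48 such wells per plate and subtracted from 1.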

RIVA [2] = assay: as above; conditions: 177Lu-lilotomab satetraxetan 0 ug/ml
How it was run: as §1

U-2932 [3] = assay: growth inhibition by drug plus 177Lu-lilotomab satetraxetan (1 - RLU/untreated control) (fraction); higher = stronger inhibition; conditions: 177Lu-lilotomab satetraxetan 1 ug/ml
How it was run: as §1

RIVA [4] = assay: as above; conditions: 177Lu-lilotomab satetraxetan 0.5 ug/ml
How it was run: as §1

Row | Compound | growth inhibition by drug alone (U-2932 [1]; 10 nM, time (day): 3) | growth inhibition by drug alone (U-2932 [1]; 10 nM, time (day): 4) | growth inhibition by drug alone (U-2932 [1]; 10 nM, time (day): 5) | growth inhibition by drug alone (U-2932 [1]; 10 nM, time (day): 6) | growth inhibition by drug alone (U-2932 [1]; 1000 nM, time (day): 3) | growth inhibition by drug alone (U-2932 [1]; 1000 nM, time (day): 4) | growth inhibition by drug alone (U-2932 [1]; 1000 nM, time (day): 5) | growth inhibition by drug alone (U-2932 [1]; 1000 nM, time (day): 6) | growth inhibition by drug alone (RIVA [2]; 10 nM, time (day): 3) | growth inhibition by drug alone (RIVA [2]; 10 nM, time (day): 4) | growth inhibition by drug alone (RIVA [2]; 10 nM, time (day): 5) | growth inhibition by drug alone (RIVA [2]; 10 nM, time (day): 6) | growth inhibition by drug alone (RIVA [2]; 100 nM, time (day): 3) | growth inhibition by drug alone (RIVA [2]; 100 nM, time (day): 4) | growth inhibition by drug alone (RIVA [2]; 100 nM, time (day): 5) | growth inhibition by drug alone (RIVA [2]; 100 nM, time (day): 6) | growth inhibition by drug plus 177Lu-lilotomab satetraxetan (U-2932 [3]; 10 nM, time (day): 3) | growth inhibition by drug plus 177Lu-lilotomab satetraxetan (U-2932 [3]; 10 nM, time (day): 4) | growth inhibition by drug plus 177Lu-lilotomab satetraxetan (U-2932 [3]; 10 nM, time (day): 5) | growth inhibition by drug plus 177Lu-lilotomab satetraxetan (U-2932 [3]; 10 nM, time (day): 6) | growth inhibition by drug plus 177Lu-lilotomab satetraxetan (U-2932 [3]; 1000 nM, time (day): 3) | growth inhibition by drug plus 177Lu-lilotomab satetraxetan (U-2932 [3]; 1000 nM, time (day): 4) | growth inhibition by drug plus 177Lu-lilotomab satetraxetan (U-2932 [3]; 1000 nM, time (day): 5) | growth inhibition by drug plus 177Lu-lilotomab satetraxetan (U-2932 [3]; 1000 nM, time (day): 6) | growth inhibition by drug plus 177Lu-lilotomab satetraxetan (RIVA [4]; 10 nM, time (day): 3) | growth inhibition by drug plus 177Lu-lilotomab satetraxetan (RIVA [4]; 10 nM, time (day): 4) | growth inhibition by drug plus 177Lu-lilotomab satetraxetan (RIVA [4]; 10 nM, time (day): 5) | growth inhibition by drug plus 177Lu-lilotomab satetraxetan (RIVA [4]; 10 nM, time (day): 6) | growth inhibition by drug plus 177Lu-lilotomab satetraxetan (RIVA [4]; 100 nM, time (day): 3) | growth inhibition by drug plus 177Lu-lilotomab satetraxetan (RIVA [4]; 100 nM, time (day): 4) | growth inhibition by drug plus 177Lu-lilotomab satetraxetan (RIVA [4]; 100 nM, time (day): 5) | growth inhibition by drug plus 177Lu-lilotomab satetraxetan (RIVA [4]; 100 nM, time (day): 6)
1 | CC(C)OC(=O)C1=CN(C(=O)c2ccc(F)c(F)c2)CC(C)(C)c2c1[nH]c1ccccc21 | 0.0404 | -0.0052 | -0.0866 | -0.191 | -0.0177 | -0.00403 | -0.0481 | -0.039 | 0.0268 | 0.00242 | 0.00693 | -0.0298 | -0.161 | -0.106 | -0.145 | -0.234 | 0.0558 | 0.102 | 0.14 | 0.204 | 0.038 | 0.085 | 0.0862 | 0.162 | 0.587 | 0.594 | 0.614 | 0.598 | 0.546 | 0.595 | 0.608 | 0.597
2 | NC(=O)c1ccc(-c2nc(-c3ccccn3)c(-c3ccc4c(c3)OCO4)[nH]2)cc1 | 0.107 | 0.0821 | -0.071 | -0.0929 | 0.0294 | 0.069 | -0.0548 | -0.0669 | 0.151 | 0.132 | 0.0924 | -0.233 | -0.221 | -0.199 | -0.195 | -0.245 | 0.0841 | 0.129 | 0.164 | 0.198 | 0.0479 | 0.102 | 0.125 | 0.211 | 0.633 | 0.64 | 0.642 | 0.63 | 0.438 | 0.521 | 0.528 | 0.52
3 | Cc1cc(Nc2cc(N3CCN(C)CC3)nc(/C=C/c3ccccc3)n2)n[nH]1 | -0.0691 | -0.0558 | -0.0606 | -0.0133 | 0.102 | 0.0113 | 0.0189 | 0.221 | -0.27 | -0.286 | -0.318 | -0.447 | -0.354 | -0.347 | -0.369 | -0.539 | -0.149 | -0.0973 | -0.0755 | -0.0149 | 0.048 | 0.00467 | 0.0776 | 0.323 | 0.336 | 0.485 | 0.509 | 0.521 | 0.23 | 0.353 | 0.36 | 0.357
4 | CC[C@H](Nc1ncnc2[nH]cnc12)c1nc2cccc(F)c2c(=O)n1-c1ccccc1 | -0.00827 | -0.000402 | -0.0211 | 0.0544 | 0.567 | 0.374 | 0.289 | 0.263 | -0.102 | -0.203 | -0.182 | -0.255 | 0.424 | 0.204 | 0.175 | 0.0639 | -0.0906 | -0.0707 | -0.0592 | 0.0112 | 0.507 | 0.287 | 0.217 | 0.234 | 0.367 | 0.448 | 0.484 | 0.5 | 0.575 | 0.541 | 0.554 | 0.546
5 | Cc1[nH]c(/C=C2\C(=O)Nc3ccc(S(=O)(=O)Cc4c(Cl)cccc4Cl)cc32)c(C)c1C(=O)N1CCC[C@@H]1CN1CCCC1 | -0.0448 | -0.0348 | -0.136 | -0.363 | -0.15 | -0.0937 | -0.118 | -0.0292 | -0.0942 | -0.161 | -0.228 | -0.375 | -0.272 | -0.354 | -0.323 | -0.456 | -0.098 | -0.0543 | -0.04 | 0.0103 | -0.291 | -0.156 | -0.125 | -0.00631 | – | – | – | – | – | – | – | –
6 | O=C(/C=C/C#Cc1cccc(NS(=O)(=O)c2ccccc2)c1)NO [Oxamflatin] | 0.0723 | 0.054 | 0.00482 | -0.0197 | 0.851 | 0.808 | 0.766 | 0.702 | 0.0849 | 0.0278 | 0.0468 | 0.0353 | 0.675 | 0.482 | 0.435 | 0.389 | -0.0134 | 0.0236 | 0.0539 | 0.158 | 0.941 | 0.947 | 0.958 | 0.96 | 0.518 | 0.564 | 0.59 | 0.607 | 0.726 | 0.683 | 0.691 | 0.686
7 | CN(C)CCCCSC(=N)N | 0.0803 | 0.0562 | -0.0181 | -0.016 | -0.0315 | 0.00953 | -0.0703 | -0.245 | -0.0402 | -0.0677 | -0.106 | -0.316 | -0.0334 | -0.0664 | -0.0858 | -0.22 | 0.0342 | 0.0372 | 0.0384 | 0.0444 | -0.0939 | 0.0263 | -0.0236 | -0.0661 | 0.357 | 0.498 | 0.532 | 0.544 | 0.259 | 0.415 | 0.415 | 0.398
